# Measurements reported in PubChem BioAssay.
# The source made the active and inactive calls.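 The calls were made as follows, unless noted: active = visual image review flags a hit and inhibition of aggregation exceeds 20%; inconclusive = visual hit but inhibition at or below 20%; inactive = no hit on visual image review.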
# How the values were obtained:
# [1] = inhibitors of TNFa-induced NFkB p65 translocation, primary screen, imaging, HUVEC, MLSMR starter and 10KST1 sets (AID 438;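 active = inhibition above 20% together with a positive visual image hit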;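 also: compound added about 3h40 before a 20 min TNFalpha stimulation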;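 as to inhibition: signal is the nuclear over cytoplasmic p65 intensity ratio per well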); conditions: HUVEC TNFa-induced p65 nuclear translocation; cell count: measured here: nuclei count (cytotoxicity indicator), at 2.08 µM unless noted; inhibition: at 2 µM, stronger effect = higher value unless noted
# [2] = reduction of polyQ htt aggregates in cells – imaging, exon1htt(103Q)mCFP cells, high-content imaging, primary screen (AID 483); conditions: exon1htt(103Q)mCFP cell line, aggregate imaging, at 2 µM; inhibition of aggregation: stronger effect = higher value; nuclei count: measured here: cell count, toxicity;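 also: compound exposure lasted 3 days before fixation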;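 as to nuclei count: percent of the per-plate median nuclei count of sample wells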
# [3] = endothelial E-selectin expression blockers – imaging, HUVEC, immunofluorescence, MLSMR starter and 10KST1 sets, primary screen (AID 487;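 active = visually confirmed hit in the image check and inhibition above 20%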;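 as to inhibition: signal is fraction of cell area covered by stained E-selectin grains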;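 as to nuclei count: 100% = median nuclei count of all wells on the same plate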); conditions: HUVEC TNFalpha-induced E-selectin immunofluorescence imaging, at 2 µM; inhibition: stronger effect = higher value; nuclei count: measured here: cell number, toxicity
# [4] = biological target: Voltage-gated potassium channel subunit beta-2 (Rattus norvegicus) (UniProt P62483); assay: inhibitors of rat Kvbeta2 reductase activity – biochemical, NADPH fluorescence, primary screen (AID 622;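 active = fluorescence slope higher than the sample average by over 3 SD, cut at about -0.22 in these data, passing the limit was not always enough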;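 also: slope of raw intensity against log time taken from 70 to 1610 s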); conditions: recombinant KvBeta, 4-cyanobenzaldehyde reduction, at 10 µM, stronger effect = higher value
# [5] = biological target: Voltage-gated potassium channel subunit beta-2 (Rattus norvegicus) (UniProt P62483); assay: enhancers of rat Kvbeta2 NADPH turnover – biochemical, NADPH fluorescence, primary screen (AID 623;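 active = NADPH fluorescence slope more negative than the mean of all samples by about 3 SD, 99.7% confidence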;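 also: fluorescence intensity change per second fitted from 20 to 320 s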); conditions: Recombinant KvBeta, NADPH fluorescence decrease slope, 10 min; at 10 µM; stronger effect = lower value
# [6] = biological target: Alpha-2C adrenergic receptor (Homo sapiens) (UniProt P18825); assay: compounds altering alpha2C-coupled GIRK flux – cell-based, HEK293 alpha2C/GIRK1/2, thallium flux, primary screen (AID 624;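 active = fluorescence slope after compound addition differing from the mean of all screened samples at 99.7% confidence, in either direction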;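 also: slope of fluorescence ratio to pre-addition baseline per second over 15 to 24 s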); conditions: thallium flux BTC fluorescence, at 10 µM, actives lie on both sides
# [7] = blockers of RIG-like receptor reporter activation – cell-based, Sendai virus stimulus, luciferase, 10K MLSCN set, TLR/RLR signaling modifier project, primary screen (AID 602276;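 active = inhibition at or above 50% at 10 µM; inactive = inhibition below 50%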;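 also: firefly luciferase from ISG56 promoter only with Renilla not read in this screen; 0% = Sendai virus plus DMSO and 100% = medium plus DMSO without virus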); conditions: HEK293 RL24 IRF3 luciferase reporter, at 10 µM, stronger effect = higher value
# [8] = TLR3 IRF3 reporter activation blockers – cell-based, poly I:C stimulus, luciferase, 10K MLSCN set, primary screen (AID 602277;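 active = inhibition of the reporter signal at or above 50%; inactive = inhibition below 50%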); conditions: HEK293-TLR3 RL24 IRF3 luciferase reporter, at 10 µM, stronger effect = higher value
# Alpha-2C adrenergic receptor (Homo sapiens), sequence (P18825 whole entry, looked up): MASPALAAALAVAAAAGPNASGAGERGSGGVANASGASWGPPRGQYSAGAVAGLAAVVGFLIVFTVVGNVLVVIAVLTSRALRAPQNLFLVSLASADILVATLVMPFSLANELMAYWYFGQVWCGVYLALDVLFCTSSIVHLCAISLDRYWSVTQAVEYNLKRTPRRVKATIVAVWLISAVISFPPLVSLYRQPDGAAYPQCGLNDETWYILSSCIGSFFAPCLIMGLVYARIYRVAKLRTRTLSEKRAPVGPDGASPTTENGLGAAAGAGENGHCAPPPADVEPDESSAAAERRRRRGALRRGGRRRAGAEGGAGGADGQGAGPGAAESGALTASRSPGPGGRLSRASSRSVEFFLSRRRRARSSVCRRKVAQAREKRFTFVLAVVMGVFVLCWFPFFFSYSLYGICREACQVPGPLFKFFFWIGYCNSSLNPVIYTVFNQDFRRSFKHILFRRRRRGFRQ
# Voltage-gated potassium channel subunit beta-2 (Rattus norvegicus), sequence (P62483 whole entry, looked up): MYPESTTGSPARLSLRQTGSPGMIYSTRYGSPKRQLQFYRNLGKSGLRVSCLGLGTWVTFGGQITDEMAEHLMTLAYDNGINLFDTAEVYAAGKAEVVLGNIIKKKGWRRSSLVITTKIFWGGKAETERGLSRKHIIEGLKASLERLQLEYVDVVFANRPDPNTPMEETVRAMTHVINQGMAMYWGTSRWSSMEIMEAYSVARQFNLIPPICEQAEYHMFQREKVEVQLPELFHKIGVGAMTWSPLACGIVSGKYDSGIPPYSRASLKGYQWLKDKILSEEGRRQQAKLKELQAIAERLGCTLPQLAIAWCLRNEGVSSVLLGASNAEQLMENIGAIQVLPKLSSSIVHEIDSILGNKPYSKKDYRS
Structure (SMILES),cell count [1],inhibition [1],inhibition of aggregation [2],nuclei count [2] [%],inhibition [3],nuclei count [3] [%],fluorescence slope [4],NADPH fluorescence slope [5],slope [6],inhibition [7],inhibition [8]
CCOCC(=O)NC1CCSC1=O (stereo not given),342,-5% (inactive),17.7% (inactive),75.2,10.8% (inactive),95.3,-0.48 (inactive),-4.8e-05 (inactive),0.00601 (inactive),18.6% (inactive),23.1% (inactive)
c1ccc(C2CC3CC(c4ccco4)N2O3)cc1 (stereo not given),301,-1.4% (inactive),0% (inactive),108,-68.5% (inactive),118,-0.514 (inactive),-2.8e-05 (inactive),0.00573 (inactive),9.13% (inactive),16.9% (inactive)
COC(=O)c1cncn1C(C)c1ccccc1 (stereo not given),671,-3.4% (inactive),-10.9% (inactive),97.9,-88.8% (inactive),110,-0.488 (inactive),-2.9e-05 (inactive),0.0055 (inactive),-53.9% (inactive),13.1% (inactive)
O=C(Cn1ncc2c3ccccc3n(Cc3ccc(F)cc3)c2c1=O)N1CCC2(CC1)OCCO2,454,2.9% (inactive),-17.5% (inactive),74.9,-167% (inactive),130,-0.295 (inactive),-5.2e-05 (inactive),0.00589 (inactive),7.71% (inactive),2.33% (inactive)
O=P(OCC(F)(F)C(F)F)(N1CCCCC1)N1CCCCC1,336,-10.1% (inactive),-9.4% (inactive),121,-152% (inactive),134,-0.5 (inactive),2.3e-05 (inactive),0.00426 (inactive),7.79% (inactive),9.95% (inactive)
CCCCn1c(C)c(C(=O)OCC)c2c(CN3CCOCC3)c(O)ccc21,702,0.6% (inactive),-0.7% (inactive),82.8,-44.3% (inactive),100,-0.373 (inactive),-2.7e-05 (inactive),0.00475 (inactive),11.9% (inactive),19.2% (inactive)
Cc1cccc(-n2c(O)c(C=NCCCN3CCOCC3)c(=O)[nH]c2=O)c1C,710,-3.5% (inactive),9.8% (inactive),96.5,26.7% (inactive),102,-0.391 (inactive),2.3e-05 (inactive),0.00546 (inactive),0.794% (inactive),3.78% (inactive)
CC(C)C(=O)c1cn(Cc2ccccc2C#N)c2ccccc12,504,3.5% (inactive),11.4% (inactive),72.7,-24.8% (inactive),99.8,-0.376 (inactive),3.6e-05 (inactive),0.00712 (inactive),17.4% (inactive),20.1% (inactive)
CCn1nc(-c2ccccc2)nc2c(=O)n(C)c(=O)nc1-2,367,-31.1% (inactive),-8.2% (inactive),86,-133% (inactive),109,-0.457 (inactive),1.4e-06 (inactive),-0.00207 (active),-39.4% (inactive),94.3% (active)
CC(C)OCCCNC(=O)c1c(N)n(CC2CCCO2)c2nc3ccccc3nc12 (stereo not given),430,-6.7% (inactive),-14.6% (inactive),75,-83% (inactive),196,-0.0369 (inactive),2e-05 (inactive),0.00623 (inactive),11.4% (inactive),19.9% (inactive)
Cc1cc(C)c(C(=O)CN2CCOCC2)c(C)c1,408,7.3% (inactive),7.9% (inactive),89.5,-77.5% (inactive),115,-0.419 (inactive),-0.000154 (inactive),0.00628 (inactive),13.2% (inactive),24.8% (inactive)
C[C@H]1CCCC(=O)CCC/C=C/c2cc(O)cc(O)c2C(=O)O1,420,6.1% (inactive),4.4% (inactive),93.9,-42% (inactive),108,-0.55 (inactive),-7.2e-05 (inactive),0.00303 (inactive),13.5% (inactive),8.12% (inactive)
O=c1c2ccccc2nc(CSc2ncnc3nc[nH]c23)n1-c1ccccc1,546,2.3% (inactive),2.9% (inactive),106,-123% (inactive),103,-0.492 (inactive),-9.1e-05 (inactive),0.00489 (inactive),-0.567% (inactive),13.7% (inactive)
O=C(c1ccc2nc(-c3ccco3)c(-c3ccco3)nc2c1)N1CCC2(CC1)OCCO2,597,-12.6% (inactive),-4.6% (inactive),93.5,9% (inactive),105,-0.104 (inactive),-5.1e-06 (inactive),0.00382 (inactive),-1.04% (inactive),-7.99% (inactive)
c1ccc(C2NCc3ccccc3-n3cccc32)cc1 (stereo not given),704,-11% (inactive),22.5% (inactive),66.6,-10.1% (inactive),93.5,-0.554 (inactive),-4e-05 (inactive),0.00504 (inactive),6.74% (inactive),15.8% (inactive)
